Assay outcomes: PubChem BioAssay, National Center for Advancing Translational Sciences (NCATS)
Only some compounds are listed: those with a hit (about 10% of all), similar ones and a draw of the others.
IMPase inh – qHTS Assay for Identifying the Cell-Membrane Permeable IMPase Inhibitors | 120,000 tested, under 10 active | CHO-M1 cells, IP1 accumulation, HTRF TR-FRET ratio | Inositol monophosphatase 1 (Rattus norvegicus), P97697 | inhibition (IP1 accumulation), % at 46.1 µM; active = well fitted curve in the direction sought with a large enough effect in the signal ratio, not every such curve was filed as active; inconclusive = small, poorly fitted or top-dose-only effect, or a change in a side signal; inactive = no such curve, though single readings can be large or run the other way; the % refers to the signal ratio;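 also: cells stimulated with carbachol in lithium chloride buffer; plate controls were DMSO basal wells for no effect and reference inhibitor wells for full effect; higher means more IMPase inhibition seen as more IP1 and lower FRET ratio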
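In this qHTS, compounds (final up to 46 uM) act on CHO-M1 cells that are then activated through the M1 receptor with carbachol, in pH 7.4 buffer containing 50 mM LiCl, for 30 min. IP1 accumulation is quantified by the IP-One immunoassay.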
Lamin A splicing – qHTS Assay for Modulators of Lamin A Splicing; HeLa LMNA splicing GFP/RFP minigene ratio, 48 h; Potency, µM (titrated, usually from 46.1 µM), for the others: at the top dose ratio change, negative = inhibition, actives largely listed as inhibitors; hit rate 0.01% among 200,000; AID 1487, 2009; active = well fitted inhibition curve with a large enough effect in the signal ratio, with a control signal flat, not every such curve was filed as active; inconclusive = small, poorly fitted or top-dose-only effect, or effect the other way, or a change in a side signal; the % refers to the signal ratio; also: potency is read from the fitted curve at half-maximal effect
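S3 HeLa cells stably expressing lamin A-EGFP splicing minigene plus DsRed2, 600 cells/well, 48 h compound exposure at 37C. Laser-scanning cytometry; analysed as GFP (500-530 nm)/RFP (575-640 nm) total intensity ratio; 0.5% DMSO vehicle.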
ALDH1A1 block – qHTS Assay for Inhibitors of Aldehyde Dehydrogenase 1 (ALDH1A1); Potency, µM (titrated, usually from 75.3 µM), inactives show at the highest dose activity, negative = inhibition, actives largely listed as inhibitors; hit rate 7.3% among 220,000; Purified ALDH1A1, NADH fluorescence, propionaldehyde substrate; AID 1030, 2008;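 also: potency is read from the fitted curve at half-maximal effect; plate controls were no enzyme wells and a reference inhibitor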
Target sequence (P00352 whole entry, looked up): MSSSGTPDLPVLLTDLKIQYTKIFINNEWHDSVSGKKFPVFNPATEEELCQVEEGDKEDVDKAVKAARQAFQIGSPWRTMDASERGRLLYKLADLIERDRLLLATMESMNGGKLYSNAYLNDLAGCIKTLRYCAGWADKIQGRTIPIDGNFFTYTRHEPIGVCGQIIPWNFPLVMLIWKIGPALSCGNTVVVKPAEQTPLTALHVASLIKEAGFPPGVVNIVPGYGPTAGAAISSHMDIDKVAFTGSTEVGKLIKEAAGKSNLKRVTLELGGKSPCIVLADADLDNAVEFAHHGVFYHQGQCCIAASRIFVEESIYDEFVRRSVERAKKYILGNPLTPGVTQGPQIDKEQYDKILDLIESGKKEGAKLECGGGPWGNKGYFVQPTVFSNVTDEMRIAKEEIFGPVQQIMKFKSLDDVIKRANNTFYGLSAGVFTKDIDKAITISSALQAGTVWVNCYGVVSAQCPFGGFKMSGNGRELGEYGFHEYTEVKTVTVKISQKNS
PNC inhibitor – High Content Assay for Compounds that inhibit the Assembly of the Perinucleolar Compartment | PC3M PTB-GFP, PNC prevalence imaging, 16 h; active compounds read low | activity change (PNC), negative = inhibition, % at 10 µM | hit rate 3.1% among 140,000 | AID 2417, 2010;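 active = readout at or below -70, meaning at least 70% loss of cells showing the perinucleolar compartment, a nuclear body marking cancer cells; inconclusive = readout between -30 and a set limit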;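 also: plate controls were DMSO wells for no effect and camptothecin positive control wells for full effect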
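Read-out is percentage of cells bearing a perinucleolar compartment, from automated 20x imaging of fixed, Hoechst-stained PC3M PTB-GFP cells. Cells were seeded 4 h, then exposed 16 h to compound (23 nl of library stock) in duplicate plates.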
HPGD inh – qHTS Assay for Inhibitors of HPGD (15-Hydroxyprostaglandin Dehydrogenase). 15-hydroxyprostaglandin dehydrogenase [NAD(+)] (Homo sapiens), P15428. purified HPGD, NADH fluorescence kinetic, PGE2 substrate. Potency, µM, without a hit: at the highest dose activity change, negative = inhibition, usual class: inhibitors. hit rate 4.3% among 150,000; also: potency is read from the fitted curve at half-maximal effect
Target sequence (P15428 whole entry, looked up): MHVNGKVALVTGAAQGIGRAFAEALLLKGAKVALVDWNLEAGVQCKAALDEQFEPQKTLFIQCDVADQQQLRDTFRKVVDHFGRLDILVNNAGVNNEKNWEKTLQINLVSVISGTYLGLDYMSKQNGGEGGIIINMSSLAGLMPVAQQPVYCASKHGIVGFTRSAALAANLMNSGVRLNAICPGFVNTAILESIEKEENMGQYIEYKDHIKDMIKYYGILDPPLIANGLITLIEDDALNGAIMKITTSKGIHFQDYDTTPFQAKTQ
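20 nM HPGD preincubated 15 min at room temperature with compound in 50 mM Tris-HCl pH 8, 0.01% Tween 20. Started with 1 mM NAD+ and 30 uM prostaglandin E2; NADH fluorescence (360/450 nm) read 5 times over 30-s intervals, last minus first.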
Luc counter – Counterscreen for Luciferase (Kinase-Glo TM) Inhibition; Potency, µM (titrated, usually from 38.3 µM), for inactives: at the highest dose activity change, negative = inhibition, actives largely listed as inhibitors; AID 1379, 2008; Luciferin 4-monooxygenase (Photuris pensylvanica), Q27757; hit rate 0.28% among 200,000; Kinase-Glo luciferase, ATP luminescence, 8 min; active = well fitted inhibition curve with a large enough effect; inconclusive = small, poorly fitted or top-dose-only effect; also: potency is read from the fitted curve at half-maximal effect; nearly all actives have a fitted effect of over 60% in size
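Kinase-Glo luciferase light output from ATP and luciferin was measured with 10 uM ATP, within the enzyme's linear range. Buffer: 50 mM imidazole pH 7.2, 50 mM KCl, 7 mM MgCl2, 0.01% Tween 20, 0.05% BSA; luminescence read after 8 min at ambient temperature.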
* marks the source's active call; other numbers are inactive results; ? = inconclusive; . = no result given; [ ] = remark or other dose. Unless noted, calls follow the shape of the dose curve; as a rule, active = well fitted inhibition curve with a large enough effect (not every such curve was filed as active); inconclusive = small, poorly fitted or top-dose-only effect, or another doubt; inactive = no such curve, though single readings can be large or run the other way. Unless noted, % is scaled to controls: 0 for no effect and ±100 for the full control effect.

SMILES	IMPase inh	Lamin A splicing	ALDH1A1 block	PNC inhibitor	HPGD inh	Luc counter
CC(NC(=O)c1cc2ccccc2o1)C(=O)O (stereo not given)	-11	4%	22µM*	2	-6%	1%
O=C(NC1CC(=O)N(c2cccc(F)c2)C1)C(c1ccccc1)c1ccccc1 (stereo not given)	.	2%[46 µM]	.	.	.	.
COc1ccc(NC(=O)CC2(CC(=O)O)CCCC2)cn1	.	-13%[46 µM]	?	.	.	5%
CCOC(=O)C1=C(C)N=c2s/c(=C/c3ccco3)c(=O)n2C1c1cccc(OC)c1 (stereo not given)	8	2%	3.5µM*	-6	14µM*	1%
Cc1cc(C)nc(SCC(=O)NC2=NC(=O)C(C)S2)n1 (stereo not given)	-1	6%	22µM*	?	?	5%
O=C(Nc1ccc([N+](=O)[O-])cc1)Nc1ccc(OC(F)F)c(Cl)c1	.	?	-1%	-113*	-4%	0%
CC(=O)Oc1cccc(C)c1	.	?	4%	.	-6%	1%[39.9 µM]
Cc1nc(NC2CCCCC2)c2nc(-c3ccccc3)n(CC3CCN(C)CC3)c2n1	.	.	?	.	?	1%
CCC(=O)CC(NC(=O)OC)c1ccccc1 (stereo not given)	.	.	1%[13.5 µM]	.	.	.
CCNS(=O)(=O)c1ccc(CCC(=O)NCCc2ccc(OC)cc2)cc1	.	.	?	.	.	2%
CCOc1ccccc1Nc1ncccc1C(=O)O	6	8%	-5%	-8	-16%	2%
COCCn1c(=O)c(-c2ccc(OC)cc2)nc2cnc(Nc3cccc(OC)c3)nc21	.	.	0%	.	-7%	-5%
CCOC(=O)Cc1csc(NC(=O)NC2(C(F)(F)F)Oc3ccccc3O2)n1	5	-5%	-16%	-7	35µM*	1%
CCOC(=O)C1(CC2CCCCO2)CCN(S(=O)(=O)c2cccc(F)c2)CC1 (stereo not given)	.	1%[46 µM]	25µM*	.	.	4%
CCC1(C)CC2(CCCN(CCC(=O)c3ccccc3)C2)CCO1 (stereo not given)	.	-33%[9.22 µM]	0.71µM*	.	.	4%
CCc1cc(C(=O)NNC(=O)CCl)sc1C	.	.	?	.	.	-1%
Cc1cc(C)c2c(N)c(C(=O)N3CCCCCC3)sc2n1	-9	-8%	?	20	1.6µM*	-4%
OCc1ccccc1N=c1ssnc1Cl	3	11%	0.89µM*	-4	6.3µM*	-4%
CCCCCC(=O)Nc1nc(C)c(-c2csc(Nc3ccccc3OC)n2)s1	3	-2%	?	?	?	-2%
COc1ccccc1-n1cnnc1SCC(=O)Nc1cccnc1Cl	.	?	25µM*	.	.	-1%
CS(=O)(=O)Nc1cccc(-c2cncnc2Nc2ccc(F)cc2)c1	.	3%	?	.	.	.
Cc1ccc2c(c1)/C(=C/c1ccco1)C(=O)N2	.	.	?	.	.	2%
CCOC(=O)C1CCCN(S(=O)(=O)c2ccc(N3CCCCS3(=O)=O)cc2)C1 (stereo not given)	.	1%[46 µM]	.	.	.	.
Cc1cccc(N(CC(=O)NCc2ccccc2)C(=O)Cn2nnc(-c3ccc(C)o3)n2)c1	5	-3%	-3%	-84*	-7%	-3%
CCOC(=O)C1(C)/C(=N/Nc2ccccc2OC)C(=O)C(=O)N1c1ccccc1 (stereo not given)	.	3%[46 µM]	24µM*	.	.	-12%
SMILES	IMPase inh	Lamin A splicing	ALDH1A1 block	PNC inhibitor	HPGD inh	Luc counter
Cc1ccc(S(=O)(=O)N2c3ccccc3NC(=O)C2CC(=O)Nc2ccccc2)cc1 (stereo not given)	-12	-2%	20µM*	11	-8%	-1%
Oc1ccc(Br)cc1-c1cc(-c2ccccc2F)[nH]n1	?	-2%	2%	18	4.5µM*	-3%
O=C1NCCCc2c1no[n+]2[O-]	7[1.84 µM]	-1%	?	-1	-5%	2%
Cc1cc(/C=C2\SC(=S)N(Cc3ccco3)C2=O)c(C)n1-c1ccccc1	.	?	0.089µM*	-22	?	-6%
O=C(NCCO)C(=O)Nc1c2c(nn1-c1ccc(F)cc1)CSC2	.	16%[46 µM]	.	.	.	.
COCCn1c(SCC(=O)c2ccc3c(c2)OCCO3)nnc1-c1ccoc1C	12	?	20µM*	?	-23%	-4%
Cc1cc(OCC(=O)Nc2ccc(C(=O)OC3CCCCC3)cc2)ccc1Cl	-3	.	.	.	.	.
CCOC(=O)C1CCN(C(=O)CCCOc2ccccc2)CC1	5	4%	?	14	-15%	-6%
CSCC[C@@H](Nc1nc(-c2ccccc2)nc2c1oc1ccccc12)C(=O)O	2	-12%	11µM*	20	-12%	2%
O=C(NCCc1c[nH]c2ccccc12)[C@H]1C[C@@H]1[C@H](NP(=O)(c1ccccc1)c1ccccc1)c1ccccc1	.	.	-8%	.	-6%	-2%
O=C(CCc1ccccc1)Nc1ccc(S(=O)(=O)N2CCCC2)cc1	.	.	13µM*	.	.	2%
CCCCC(CC)CNCC(CC)CCCC (stereo not given)	.	.	25µM*	.	-10%	.
CCN(CC)C(=O)c1sc(NC(=O)c2nc3ncccn3n2)c(C(=O)OC)c1C	-5	.	.	.	.	.
Cc1ccc(CNC(=O)CCS(=O)(=O)c2cccc3nonc23)cc1	18	-10%	40µM*	28	4%	3%
C=CCS/C(N)=N\N=C\c1cc(Br)cc([N+](=O)[O-])c1O	.	.	7.1µM*	.	.	.
Cc1ccc2c(c1)N(C(=O)Nc1cccc3c1CCCC3)CCO2	.	7%[46 µM]	.	.	.	.
C(=N\N1CCN(Cc2ccccc2)CC1)/c1cccnc1	.	-5%	5%	-116*	-5%	0%
CCN(CC)S(=O)(=O)c1ccc(N2CCCCC2)c(NC(=O)/C(C#N)=C/c2ccc(OC)cc2)c1	.	2%	?	-10	-18%	2%
Cc1noc(C)c1-c1nc(N(C)C)c2ccccc2n1	.	-3%	?	.	.	.
COc1cc(C(=O)NC2CCN(Cc3nnnn3Cc3cccs3)CC2)cc(OC)c1OC	8	-5%	8.9µM*	-16	-7%	2%
Cn1cccc1Cc1nnc(SCC(=O)NCc2ccco2)n1-c1ccc(F)cc1	-3	-4%	13µM*	34	-5%	-1%
